Screening results (PubChem BioAssay)
Anthrax LF inh2 – Bacillus anthracis LF protease inhibitors, primary screen, biochemical, multiplex microsphere, MLPCN library; 360,000 tested, 0.12% active; Lethal factor (Bacillus anthracis), P15917; inhibition, % at 10 µM; multiplex microsphere protease cleavage assay; also: plate controls were buffer without enzyme for full effect and enzyme alone for no effect
Target sequence (P15917 whole entry, looked up): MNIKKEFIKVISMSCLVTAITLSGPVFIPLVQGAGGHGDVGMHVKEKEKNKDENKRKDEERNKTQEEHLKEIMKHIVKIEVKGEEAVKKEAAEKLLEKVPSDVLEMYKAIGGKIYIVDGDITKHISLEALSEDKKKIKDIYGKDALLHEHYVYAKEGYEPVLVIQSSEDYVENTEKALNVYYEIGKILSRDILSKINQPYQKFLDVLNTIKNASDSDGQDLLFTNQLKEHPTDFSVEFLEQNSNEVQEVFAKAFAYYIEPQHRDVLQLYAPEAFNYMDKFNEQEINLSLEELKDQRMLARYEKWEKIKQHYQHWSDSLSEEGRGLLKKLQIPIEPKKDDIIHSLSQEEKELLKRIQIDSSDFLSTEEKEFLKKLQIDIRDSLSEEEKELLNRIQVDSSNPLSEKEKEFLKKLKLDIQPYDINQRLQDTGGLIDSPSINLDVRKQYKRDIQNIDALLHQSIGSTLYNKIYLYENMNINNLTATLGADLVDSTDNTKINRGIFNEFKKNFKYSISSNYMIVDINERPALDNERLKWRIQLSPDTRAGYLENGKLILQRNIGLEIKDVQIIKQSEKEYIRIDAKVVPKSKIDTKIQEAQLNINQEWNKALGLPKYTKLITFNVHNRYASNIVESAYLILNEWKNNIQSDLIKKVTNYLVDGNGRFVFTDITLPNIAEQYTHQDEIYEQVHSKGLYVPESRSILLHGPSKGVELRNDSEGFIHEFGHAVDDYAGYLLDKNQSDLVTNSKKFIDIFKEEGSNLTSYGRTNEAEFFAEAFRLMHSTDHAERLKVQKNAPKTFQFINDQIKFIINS
BoNT-A LC inh2 – BoNT/A light chain protease inhibitors, primary screen, biochemical, flow cytometry, MLPCN library. Botulinum neurotoxin type A light chain protease (Clostridium botulinum A str. ATCC 3502). multiplex microsphere protease substrate cleavage. inhibition, % at 10 µM. 360,000 tested, 0.17% active; also: plate controls were buffer without enzyme for full effect and enzyme alone for no effect
Bead autofluor – flagged as autofluorescent in microsphere protease counterscreen. fluorescence intensity (test concentration not listed). compound autofluorescence counterscreen, microsphere flow cytometry; stronger effect = higher value. 360,000 tested, 3.1% active; in the data active = fluorescence intensity above about 16000; inconclusive = no clear call, values can overlap the other calls
BoNT-F LC inh – BoNT/F light chain protease inhibitors, primary screen, biochemical, flow cytometry, MLPCN library. inhibition, % at 10 µM. 360,000 tested, 0.22% active. Multiplex microsphere protease cleavage assay; in the data active = inhibition above about 35%, passing the limit was not always enough; inconclusive = no clear call, values can overlap the other calls; also: plate controls were buffer without enzyme for full effect and enzyme alone for no effect
Numbers without * were called inactive; ? = inconclusive. This is a sample that favours compounds with a hit; in the whole collection about 3.5% have one here. Rule as the data show it, unless noted: active = inhibition above about 30%; inconclusive = no clear call, values can overlap the other calls; inactive = below that.

SMILES	Anthrax LF inh2	BoNT-A LC inh2	Bead autofluor	BoNT-F LC inh
O=C(CCCn1c(SCC(=O)c2ccc(O)c(O)c2)nc2ccccc2c1=O)NCC1CCCO1 (stereo not drawn)	2	0	23404*	-1
Cc1cc(N2CCC(C)CC2)c(F)cc1[N+](=O)[O-]	1	-1	24078*	-2
CN(C)CCO/N=C(\c1ccc(Br)cc1)c1cccnc1	-50	-82	21777*	?
CCOC(=O)N1CCN(c2cc(C)c(C(C)=O)cc2F)CC1	0	2	10101	1
Cc1ccc(S(=O)(=O)NC2(C(=O)O)CCCCC2)cc1	-1	-2	23381*	-2
CCOC(=O)C1(S(=O)(=O)c2ccc(Cl)cc2)CCN(Cc2ccc(C)cc2)CC1	-9	0	20535*	-4
Cc1cc(C)n2nc(S(=O)(=O)N(C)Cc3ccccc3)nc2n1	0	?	19864*	2
CCCC(=O)NC(c1ccco1)c1c(O)ccc2ccccc12 (stereo not drawn)	-1	?	24638*	-2
COCCNC(=O)COc1cc(=O)n(C)c2ccccc12	-1	0	16570*	-4
O=[N+]([O-])c1cc(S(=O)(=O)NC2=NCCCCC2)ccc1NCC1CCCCC1	-8	1	3986	-3
CCc1ccc2[nH]c(=O)c(CN(Cc3ccccc3)C(=O)Nc3ccccc3OC)cc2c1	-6	1	15755	-1
CC(=O)N1CCN(c2ccc(S(=O)(=O)N3CCCCC3)cn2)CC1	2	-4	18018*	-7
COc1ccc(Nc2cc(C(=O)NCCCN3CCOCC3)c3ccccc3n2)cc1	-3	-2	6335	-3
Cc1ccc2cc(C#N)c(N3CCCN(C(=O)C4CCCO4)CC3)nc2c1C (stereo not drawn)	13	13	16171*	10
CC(C)CNC(=O)c1ccc2c(c1)C(=O)N(Cc1ccco1)C2=O	-10	2	3807	9
O=C(NC1CCN(Cc2ccccc2)CC1)C1COc2ccccc2O1 (stereo not drawn)	-3	1	4314	-7
O=C(NC(Cc1ccccc1)C(=O)O)c1ccc(S(=O)(=O)N2CCOCC2)cc1 (stereo not drawn)	-1	0	19429*	-1
Clc1ccccc1-c1nnc(-c2ccccc2Cl)o1	-7	0	9311	-2
Cn1c(=O)c2c(nc(CN3CCN(C(=O)c4ccco4)CC3)n2CCCc2ccccc2)n(C)c1=O	0	0	4203	-4
CCC(Sc1ncccc1C(=O)OC(C)C)C(=O)NCc1ccco1 (stereo not drawn)	0	1	7901	5
CC(C)NC(=O)N(C)C[C@H]1Oc2ccc(NC(=O)c3ccncc3)cc2C(=O)N([C@H](C)CO)C[C@@H]1C	-10	0	2930	15
CCn1c(SCC(=O)NC2CC2)nnc1-c1cccs1	2	3	7427	7
N[C@@H](Cc1cnc[nH]1)C(=O)Nc1ccc2ccccc2c1	-9	-2	5162	-4
CC(=O)Nc1cccc(NC(=O)CCCC(=O)O)c1	1	?	18707*	3
Cc1ccc(C=Nc2ccccc2C(N)=O)s1	0	0	2547	1
SMILES	Anthrax LF inh2	BoNT-A LC inh2	Bead autofluor	BoNT-F LC inh
NC(=O)c1ccc(NC(=O)c2ccc(CN3CCOCC3)cc2)cc1	3	0	9789	-1
Cc1occc1-c1nnc(SCC(=O)N2CCCCC2C)o1 (stereo not drawn)	2	1	4861	7
COc1ccc2[nH]c3nc(SCC(=O)NNC(=O)c4ccc(OC)c(OC)c4)nnc3c2c1	-2	1	21437*	0
CC1CC2(C)Oc3ccccc3C3OCC1(CO)C(C)C32 (stereo not drawn)	-10	4	19211*	2
Cc1ccc(CSc2nnc(CC(=O)Nc3ccc(C)cc3)n2C)cc1	-1	2	19547*	3
COc1ccc(-c2cc3c(c4c2ccn4C)C2CCC3O2)cc1OC (stereo not drawn)	-4	1	6255	-8
Cn1ccnc1Sc1nnnn1-c1ccccc1	0	-1	20712*	-3
CC(C)n1nnnc1SCC(=O)Nc1ccccc1F	7	0	3619	-5
COC(=O)c1cc(NC(=O)c2ccc(OC)cc2)c(=O)oc1C	0	-1	4881	-4
N#Cc1nc(COc2ccc(F)cc2)oc1N1CCN(Cc2ccccc2)CC1	-9	0	4287	-7
Cc1ccc(S(=O)(=O)N(C)Cc2cc3ccccc3[nH]c2=O)cc1	-9	0	22031*	-2
CC(=O)c1c(C(C)=O)c(C)n(NC(=O)c2ccccc2O)c1C	2	?	20975*	4
FC(F)(F)c1cccc(N2CCN(Cc3cccnc3)CC2)c1	-1	1	16207*	4
Cc1ccsc1C(=O)N1CCCCCC1(C)C(=O)NCC(C)C (stereo not drawn)	2	0	3735	0
Cc1cccn2c(=O)c3cc(C(=O)NC(C)c4ccccc4)c(=N)n(CCCn4ccnc4)c3nc12 (stereo not drawn)	1	0	5800	-5
CC(=O)Nc1nonc1NC(=O)CSc1ncn[nH]1	-3	-5	21267*	-5
S=c1[nH]nc(-c2ccco2)n1-c1ccc(Cl)cc1	-1	0	3957	2
CCn1c(=O)c2ccccc2n2c(SCC(=O)NCc3cccs3)nnc12	-1	-2	23072*	-4
CON/C=C(\C=Nc1ccc(C(F)(F)F)cc1)c1ncc(C(F)(F)F)cc1Cl	-1	0	5846	-3
Cc1c(NC(=O)CSc2nnc(C(C)Oc3ccc(Cl)cc3)n2-c2ccccc2)c(=O)n(-c2ccccc2)n1C (stereo not drawn)	-12	11	18398*	15
CCN1C(=O)C(O)(CC(=O)c2ccc3c(c2)OCCO3)c2ccccc21 (stereo not drawn)	0	0	5525	-4
Cc1ccc2c(c1)N(CC(=O)N1CCCCC1)C(=O)CO2	-8	1	3681	4
Cc1ccc2cc(C(c3nnnn3C3CCCC3)N3CCOCC3)c(=O)[nH]c2c1C (stereo not drawn)	14	1	9655	3
COCCCNC(=O)Cn1c(=O)n(CCCCCC(=O)NCc2ccc3c(c2)OCO3)c(=O)c2sccc21	5	-1	4429	-11
CC1CCCN(C/C=C/c2ccccc2[N+](=O)[O-])C1 (stereo not drawn)	-4	1	20230*	0
O=C(CSc1nnc2scc(-c3ccccc3)n12)Nc1nsc(-c2ccccc2)n1	0	1	20413*	2
Cc1ccc2nc(C)/c(=N\O)c(C)nc2c1	-1	-2	16928*	-5
CC(C)C(=O)N1CCC1(C)C(=O)NCc1cc(Cl)ccc1F (stereo not drawn)	-5	0	4216	-1
CC(=O)c1ncnn1CC(=O)c1ccc(Cl)cc1Cl	2	-2	22669*	-1
CCCCn1c(N)c(N(CC(C)C)C(=O)c2ccc(-c3ccc(C(C)=O)cc3)o2)c(=O)[nH]c1=O	7	-4	6399	-4
